Laboratory results from PubChem BioAssay AID743320 (Broad Institute, 2014).
Entries with a potency or affinity are not part of this list. Calls of active or inactive are those of the source.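 How the source made its calls: active means signal drop whose fitted half-maximal potency is at most twice the top valid dose tested; inconclusive means flat curve inhibiting 30 to 70 percent, or a poor fit; inactive means the rest.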

Each compound was assayed against Endoplasmic reticulum aminopeptidase 2 (Homo sapiens) (UniProt Q6P179) (assay: ERAP2 aminopeptidase inhibitors, dose response, selectivity assay for selective ERAP1 modulator project, biochemical, fluorescence plate reader, cherry-picked, set 2 (AID 743320)). Details: recombinant ERAP2, Arg-AMC fluorescence, 1 h; series mostly up to 11 µM.
Endoplasmic reticulum aminopeptidase 2 (Homo sapiens), sequence (Q6P179 whole entry, looked up): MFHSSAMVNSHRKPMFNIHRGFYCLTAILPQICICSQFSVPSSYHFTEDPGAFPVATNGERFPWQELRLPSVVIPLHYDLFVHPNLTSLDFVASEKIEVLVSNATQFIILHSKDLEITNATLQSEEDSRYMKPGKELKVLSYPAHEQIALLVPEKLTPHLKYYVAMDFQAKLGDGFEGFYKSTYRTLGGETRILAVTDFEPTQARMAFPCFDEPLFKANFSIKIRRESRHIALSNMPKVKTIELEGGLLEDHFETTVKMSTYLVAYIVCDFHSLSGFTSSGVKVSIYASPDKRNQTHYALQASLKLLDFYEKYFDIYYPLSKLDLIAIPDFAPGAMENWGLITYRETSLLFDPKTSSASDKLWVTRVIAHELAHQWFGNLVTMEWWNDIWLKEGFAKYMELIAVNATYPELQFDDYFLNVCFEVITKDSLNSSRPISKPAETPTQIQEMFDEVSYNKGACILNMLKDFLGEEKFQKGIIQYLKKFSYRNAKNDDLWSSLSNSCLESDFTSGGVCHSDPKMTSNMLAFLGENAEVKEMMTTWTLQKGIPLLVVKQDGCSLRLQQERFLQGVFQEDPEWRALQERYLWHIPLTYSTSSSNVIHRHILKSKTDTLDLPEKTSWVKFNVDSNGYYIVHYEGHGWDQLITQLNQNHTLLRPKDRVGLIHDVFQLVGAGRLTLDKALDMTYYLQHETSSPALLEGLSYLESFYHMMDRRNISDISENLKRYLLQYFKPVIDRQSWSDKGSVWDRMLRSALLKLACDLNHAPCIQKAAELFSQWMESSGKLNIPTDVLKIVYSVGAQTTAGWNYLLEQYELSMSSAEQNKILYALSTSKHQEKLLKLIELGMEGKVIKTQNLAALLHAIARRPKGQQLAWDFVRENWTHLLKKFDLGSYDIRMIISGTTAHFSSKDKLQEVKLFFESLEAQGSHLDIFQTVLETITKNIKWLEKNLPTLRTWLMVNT

Row | Structure (SMILES) | outcome
1 | N#Cc1c(N2CCNCC2)nc(-c2ccco2)c2c1CCCC2 | inactive
2 | CCN(CCCl)c1cc(CN(C)C)cc(NC(=O)c2ccc(C(=O)Nc3cc(CN(C)C)cc(N(CC)CCCl)c3)cc2)c1 | inactive
3 | Cc1cc(=O)oc2cc(OCC(=O)N3CCN(C(C)c4ccccc4)CC3)c(Cl)cc12 (stereo not drawn) | inactive
